Compound activity from PubChem BioAssay.
Mcl-1 Bim block: disrupts Bim peptide binding to human Mcl-1 | Q07820 | Bead-based flow cytometry, Bim peptide-Mcl-1 binding | inhibition, % at 10 µM | 190,000 tested, 0.1% active | AID 1009; in the data active = inhibition above about 40%;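 note: 0% = no compound tracer wells and 100% = peptide blocker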
p47phox inh: p47phox (human) inhibition; inhibition, % at 24.7 µM; 220,000 tested, 0.53% active; p47phox/p22phox peptide binding, fluorescence polarization, 2 h; P14598;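 active = inhibition above about 30%, limit read from the data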;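 note: 0% = p47phox with labelled peptide and 100% = labelled peptide alone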
Target sequence (P14598 whole entry, looked up): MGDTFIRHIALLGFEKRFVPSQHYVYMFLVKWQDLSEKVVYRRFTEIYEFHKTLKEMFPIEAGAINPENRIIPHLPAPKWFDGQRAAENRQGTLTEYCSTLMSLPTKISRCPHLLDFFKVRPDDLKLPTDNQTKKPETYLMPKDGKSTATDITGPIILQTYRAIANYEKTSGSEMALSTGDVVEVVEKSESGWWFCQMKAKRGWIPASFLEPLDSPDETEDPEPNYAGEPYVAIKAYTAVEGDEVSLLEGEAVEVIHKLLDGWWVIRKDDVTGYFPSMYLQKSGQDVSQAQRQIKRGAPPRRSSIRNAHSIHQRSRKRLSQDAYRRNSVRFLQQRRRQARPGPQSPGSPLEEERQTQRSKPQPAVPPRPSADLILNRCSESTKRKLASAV
Mcl1-Noxa inh: Mcl-1/Noxa interaction inhibition | TR-FRET Mcl-1/Noxa peptide binding, 2 h | inhibition, % at 21.7 µM | 220,000 tested, 1.5% active | AID 1022;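 active = compounds that cut the protein-peptide binding signal by more than 50% relative to plate controls in a single-dose test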;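 note: His-tagged Mcl-1 with rhodamine Noxa BH3 peptide and terbium anti-His antibody; 0% = Mcl-1 plus Noxa peptide wells and 100% = peptide-only wells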
14-3-3 Bad inh: disrupts binding of bovine 14-3-3 zeta to phospho-Bad peptide; 220,000 tested, 0.71% active; AID 781; P63103; inhibition, % at 21.7 µM; TR-FRET 14-3-3zeta/Dy647-pBad peptide displacement, 1 h;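 active = inhibition above about 70%, limit read from the data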;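 note: 0% = full 14-3-3 plus peptide FRET controls and 100% = background without 14-3-3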
Mcl1 Bid PPI: Mcl-1/Bid interaction inhibition; inhibition, % at 21.7 µM; AID 1021; 220,000 tested, 0.97% active; Q07820; TR-FRET Mcl-1/Bid-Dy647 peptide binding, 1536-well;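 active = compounds that cut the binding signal by more than half at the single screening dose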;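 note: His-tagged Mcl-1 with europium anti-His antibody binding Bid BH3 peptide; 0% = Mcl-1 plus peptide wells and 100% = peptide-only wells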
The depositor's hits bear a star; . = no result shown; [ ] = remark or other dose. Sampled rows, rich in hits. Any-hit rate of the full collection: about 3.2%.

SMILES | Mcl-1 Bim block | p47phox inh | Mcl1-Noxa inh | 14-3-3 Bad inh | Mcl1 Bid PPI
CCN(CC)CCn1c2ccccc2c2nc(C)sc21 | 2 | -3 | 34 | 82* | -23
O=c1[nH][nH]c(=S)n1-c1ccccc1C(F)(F)F | . | 60* | 11 | 3 | -22
CC(C)COC(=O)/C(C#N)=C/c1cn(Cc2ccccc2)c2ccccc12 | 40* | -9 | -1 | 6 | -17
Cc1cc(/C=C2\C(=N)N3N=C(c4ccco4)SC3=NC2=O)c(C)n1Cc1ccccc1 | . | -96 | 63* | -10 | -54
COc1ccc(CNCCNC(=O)c2cccs2)c(OC)c1OC | -1 | -3 | 24 | 25 | 2
O=C1c2sc3nc4c(c(=O)n3c2C(=O)N1c1ccccc1)CCC4 | -2 | -4 | 14 | 8 | -17
CCOC(=O)c1c(CN2CCCCC2)oc2ccc(O)cc12 | 0 | -5 | 4 | -3 | -17
Cc1ccc(Nc2nc(-c3ccc(O)c(O)c3)cs2)nc1 | 1 | -6 | 54* | -3 | -12
N#C/C(=C(/O)c1ccc(Cl)c([N+](=O)[O-])c1)c1nc2ccccc2[nH]1 | . | -4 | 66* | 42 | 25
Cc1cccc(NC(=S)NC(=O)CCc2ccccc2)c1 | -3 | -5 | 14 | 77* | -10
S=c1[nH]nc(NCCCN2CCOCC2)s1 | . | 78* | -5 | 0 | -41
O=C(Nc1ccccc1C(=O)NCc1ccc(Cl)cc1)c1ccco1 | 1 | 31* | 17 | 34 | 4
Cc1ccc(-c2sc(-c3cccnc3)nc2CC(=O)O)cc1 | 1 | -4 | 17 | 75* | 3
CC(C(=O)Nc1nc2ccccc2s1)n1cc([N+](=O)[O-])cn1 (centres undefined) | -3 | 5 | 15 | 1 | 1
Cc1ccccc1-n1c(C)cc(/C=N/Nc2ccc([N+](=O)[O-])cn2)c1C | 0 | 1 | 11 | 10 | -40
C#CCOCCOCCOCCNc1nc(N2CCN(C(=O)Cn3cc(CC(C)O)nn3)CC2)nc(N2CCN(C(=O)[C@H](C)n3cc(CCCN=C(N)N)nn3)CC2)n1 (some centres undefined) | 0 | -3 | 9 | 84* | 27
CNS(=O)(=O)c1ccc(OC)c(-c2nnc3c4ccccc4c(C)nn23)c1 | -2 | 12 | 4 | 92* | -15
COc1ccc(S(=O)(=O)N(c2onc(C)c2Cl)S(=O)(=O)c2ccc(OC)c(OC)c2)cc1OC | 2 | -7 | 3 | 78* | 11
Cc1ccc(N=C2NC(=O)S/C2=C\c2ccco2)cc1 | 0 | -28 | 83* | 33 | 48
CCC(C)(C)NC(=O)/C=C/c1cnc2ccccc2n1 | -3 | -8 | 13 | 3 | -23
CCCCNC(=O)CCc1nc2cccnc2n1Cc1ccc(OC)cc1 | -1 | -15 | 1 | -2 | -1
C/C(CC(=O)Nc1ccc(F)cc1)=N\NC(=O)COc1ccccc1 | -2 | -5 | 4 | 9 | -74
COCc1ccc([C@@H]2C[C@H]3CN(Cc4ccccc4C)C(=O)[C@]34CCCN24)o1 | 1 | -5 | -4 | -3 | -23
CC(=O)Nc1ccc(NC(=O)C(OC(=O)c2ccccc2)C(OC(=O)c2ccccc2)C(=O)O)cc1 (centres undefined) | -1 | -2 | 43 | -11 | 2
Cc1sc2c(c1C)C(O)=C(C(=O)Nc1ccccc1)S(=O)(=O)N2C | . | -16 | 21 | -1 | -12
SMILES | Mcl-1 Bim block | p47phox inh | Mcl1-Noxa inh | 14-3-3 Bad inh | Mcl1 Bid PPI
Cc1ccc(NC(=S)Nc2cccc(-c3n[nH]c(=S)o3)c2)cc1 | . | -35 | 59* | -7 | -18
O=C(CN1C(=O)/C(=C/c2cccc(Br)c2)SC1=S)NC1=NCCS1 | -4 | -178 | 55* | 8 | 0
CCOC(=O)CCCc1ccc(/C(C)=N/NC(N)=S)cc1 | . | -2 | 13 | -4 | -134
O=c1cc(/N=C/c2coc3c(ccc4ccccc43)c2=O)[nH]c(=S)[nH]1 | -14 | -2 | 74* | -7 | -85
CC1CCCCC1NCC(=O)Nc1ccccc1-c1ccccc1 (centres undefined) | -3 | -3 | 10 | 71* | 35
N#CC(C(=O)Nc1ccc(Cl)c(Cl)c1)=C1Nc2ccccc2N1 | -3 | -10 | 73* | 25 | 53*
O=C(c1cccs1)N1CCc2c([nH]c3ccccc23)C1c1ccccn1 (centres undefined) | -1 | -2 | 13 | 5 | -33
O=C(Nc1ccccc1)Nc1ccc(Br)cc1F | -3 | -10 | -20 | -1 | -10
